High-throughput results deposited in PubChem by several laboratories.
CHT allo act – CHT positive allosteric modulators, primary screen, cell-based, membrane potential dye, choline EC20 | High affinity choline transporter 1 (Homo sapiens), Q9GZV3 | CHT-expressing cells; hits give high values; LV-AA mutant CHT in HEK293 cells | B-score at 10 µM | 310,000 tested, 0.49% active | AID 488977, 2010;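 active = initial fluorescence not abnormally high and integrated response B-score, plate-corrected, over 3 SD above library mean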
ALR H2O2 inh – inhibitors of human ALR sulfhydryl oxidase, primary screen, biochemical, H2O2 detection, HRP-luminol luminescence, single point; FAD-linked sulfhydryl oxidase ALR (Homo sapiens), P55789; purified ALR, DTT oxidation; inhibition, % (concentration not given with the values); 290,000 tested, 3.8% active;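 active = mean replicate inhibition above about 79%, with every replicate also reaching it, limit read from the data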
CHT block – inhibitors of human choline transporter CHT; AID 488975, 2010; CHT-expressing cells, membrane potential dye, choline response; hits give low values; B-score at 10 µM; High affinity choline transporter 1 (Homo sapiens), Q9GZV3; 310,000 tested, 0.86% active;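 active = B-score over 3 SD under the library average, and starting fluorescence ratio not unusually high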;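 note: choline stimulus applied at its EC90 after an EC20 pre-addition; B-score computed on integrated fluorescence ratio after choline addition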
AI-2 QS mod – Vibrio harveyi AI-2 quorum sensing modulators, primary screen, JMH597 strain, luminescence/OD600 ratio; Vibrio harveyi JMH597 AI-2 luminescence/OD600 ratio, 9 h; hits give low values; strain lacks LuxN and CqsS sensors; 0 = neutral-control median; 300,000 tested, 0.4% active; activity change, % at 7.5 µM; in the data active = activity change below about -75%, passing the limit was not always enough;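 note: luminescence divided by OD600 gain over 9 h not by final OD600 alone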
PREPL inh – PREPL enzyme inhibitors, primary screen, biochemical, fluorescence polarization; Prolyl endopeptidase-like (Homo sapiens), Q4J6C6; recombinant PREPL, fluorescence polarization activity-based probe; inhibition, % at 5.96 µM; 320,000 tested, 0.68% active; AID 2751, 2010; in the data active = inhibition above about 43%;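 note: 0% = enzyme with DMSO and 100% = wells lacking enzyme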
Target sequence (Q4J6C6 whole entry, looked up): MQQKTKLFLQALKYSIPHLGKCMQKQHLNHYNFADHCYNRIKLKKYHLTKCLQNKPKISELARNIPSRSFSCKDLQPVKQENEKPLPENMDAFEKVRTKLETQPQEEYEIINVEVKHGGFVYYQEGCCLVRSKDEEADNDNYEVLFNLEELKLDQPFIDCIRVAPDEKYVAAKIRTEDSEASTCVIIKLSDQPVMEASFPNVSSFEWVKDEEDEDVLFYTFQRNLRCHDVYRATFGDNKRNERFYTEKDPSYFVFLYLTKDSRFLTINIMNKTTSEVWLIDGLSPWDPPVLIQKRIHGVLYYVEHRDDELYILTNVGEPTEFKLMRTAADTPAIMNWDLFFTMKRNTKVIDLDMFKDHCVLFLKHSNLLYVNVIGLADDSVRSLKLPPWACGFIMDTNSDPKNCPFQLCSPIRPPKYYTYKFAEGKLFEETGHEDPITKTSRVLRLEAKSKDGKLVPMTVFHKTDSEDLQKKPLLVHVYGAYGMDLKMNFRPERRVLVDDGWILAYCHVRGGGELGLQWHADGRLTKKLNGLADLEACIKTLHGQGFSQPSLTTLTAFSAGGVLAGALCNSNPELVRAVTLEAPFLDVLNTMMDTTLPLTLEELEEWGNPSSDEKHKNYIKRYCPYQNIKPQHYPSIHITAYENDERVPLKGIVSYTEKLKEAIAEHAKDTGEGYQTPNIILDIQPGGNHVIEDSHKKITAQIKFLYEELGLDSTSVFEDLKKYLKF
Active calls of the source: *; i = inactive; / = no result shown. In the library only some 5% were active in any assay of this set; here they are far more common.

SMILES	CHT allo act	ALR H2O2 inh	CHT block	AI-2 QS mod	PREPL inh
Cc1cccc(NC(=O)[C@@H]2CCCN2C(=O)OC(C)(C)C)c1C	i	-2.9	i	14.1	-2.6
Cc1ccc(S(=O)(=O)N(C)/N=C/c2ccc(N(C)C)cc2)cc1	i	98.5*	i	10.2	-3.3
COc1ccc(OC)c(NC(=O)CCN2CCN(c3ccccc3)CC2)c1	i	92.3*	i	10.4	28.1
O=C(Nc1cccc(C(F)(F)F)c1)c1cccnc1N1CCOCC1	i	2.9	i	-2.3	-2.6
O=C(O)CCCNc1cc(N2CCC3(CC2)OCCO3)c2noc3c2c1C(=O)c1ccccc1-3	i	64.8	i	/	30.2
COc1ccc(-c2csc(Cc3nnc(N4CCOCC4)n3-c3ccccc3)n2)cc1OC	i	-5.2	i	11.7	8.1
Cc1cc(N=Nc2ccc(Cl)cc2)cc(CN2CCOCC2)c1O	i	/	i	1.6	12.0
Cc1ccc(NC(=O)C2CCN(c3cnccn3)CC2)cc1C	i	-5.7	i	24.7	0.5
CC(C)(C)c1ccc(S(=O)(=O)N2CCNC(=O)C2)cc1	/	-2.3	/	/	7.1
COc1ccc(C)cc1NC(=O)C1CCCN(S(=O)(=O)c2cnc[nH]2)C1 (centres undefined)	i	46.2	i	-3.7	8.5
COc1ccc([N+](=O)[O-])cc1NC(=O)CSCc1ccccc1C	i	98.9*	i	14.2	4.8
O=C(COC(=O)C1CC2C=CC1C2)Nc1ccccc1F (centres undefined)	i	6.7	i	9.5	-2.2
CCOC(=O)CSc1nc2sc3c(c2c(=O)n1-c1ccc(C)cc1)CCN(C)C3	i	99.1*	i	20.3	/
NC(=O)c1ccsc1N	i	98.3*	i	12.9	5.7
N#C/C(=C\c1ccc[nH]1)C(=O)c1ccccc1	i	-4.2	i	-6.3	18.2
COc1cccc(CN2CCC(n3nccc3NC(=O)CCCc3ccccc3)CC2)c1	i	-13.3	i	-81.1*	13.7
O=C(NC(=S)NNC(=O)c1ccco1)c1ccc(Br)cc1	i	99.0*	i	-128.2*	13.2
C(=C\c1ccccc1)/CSc1nnc(-c2ccccc2)n1Cc1ccco1	i	4.5	i	9.6	11.5
O=C(COc1cccc(C(F)(F)F)c1)Nc1ccc(S(=O)(=O)N2CCCCC2)cc1	i	-7.6	i	-18.1	-13.7
CN1c2cccc3cccc(c23)N(C)C1c1cccs1	i	90.4*	i	1.1	-7.4
CCCCC(=O)Nc1ccc(NCc2ccc(C)s2)cc1	i	97.1*	i	-2.5	-2.0
N#Cc1ccccc1S(=O)(=O)N1CCN(C(=O)Cc2coc3cc(O)ccc23)CC1	/	98.9*	/	/	13.6
COc1ccc(NC(=O)CSc2nnc(-c3ccco3)c(-c3ccco3)n2)cc1OC	i	90.4*	i	11.0	-2.0
Cn1c(=O)[nH]c(=O)c2c1nc(Br)n2CCCSc1nc2ccccc2o1	i	98.3*	i	9.5	0.8
COc1ccc(Nc2nc(-c3sc(NC(C)=O)nc3C)cs2)cc1	i	-24.2	-5.09*	22.3	41.6
SMILES	CHT allo act	ALR H2O2 inh	CHT block	AI-2 QS mod	PREPL inh
Cc1cc(C)c(S(=O)(=O)Nc2ccc(O)c(Sc3ncn[nH]3)c2)c(C)c1	i	99.0*	i	1.6	-0.8
C=CCC(C=C)[N+]1(CC(=O)OC)CCCCC1 (centres undefined)	i	1.2	i	14.6	-6.3
CCOc1ccc(NC2CCN(C(C)=O)CC2)cc1	i	90.9*	i	14.2	-11.2
CCn1c(=O)cc(OCC(=O)NCCC(C)C)c2ccccc21	i	-13.3	i	9.6	9.0
COc1cccc(N2CCN(C(=O)c3[nH]c(C)c(C(C)=O)c3C)CC2)c1	i	54.1	i	-14.2	4.9
Cc1[nH]c2ccccc2c1C(c1ccccn1)N1CCCC1 (centres undefined)	i	/	i	17.8	-3.5
Cc1cccc(OCC(=O)NCCNC(=O)c2ccco2)c1	i	-14.6	i	5.9	0.7
COc1ccc(S(=O)(=O)Nc2c(C(=O)O)[nH]c3ccccc23)cc1	i	91.1*	i	12.9	1.8
CC1CCCN(C(=O)CSCC(=O)Nc2nc(-c3cccs3)cs2)C1 (centres undefined)	i	5.6	i	19.9	22.0
CCc1ccc(-c2nc(CSCC(=O)NCCCN3CCCC3=O)c(C)o2)cc1	i	99.2*	i	13.4	-7.9
